Compounds with a hit are over-represented: about 1.9% of the library has one in this group of screens.
S1P4 agonist: agonists of human S1P4 receptor; O95977; S1P4-expressing cell line, agonist reporter assay; activation, % at 4.98 µM; 0.35% of 220,000 active; AID 1509; in the data active = activation above about 11%;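 also: 0% = DMSO vehicle and 100% = reference agonist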
Target sequence (O95977 whole entry, looked up): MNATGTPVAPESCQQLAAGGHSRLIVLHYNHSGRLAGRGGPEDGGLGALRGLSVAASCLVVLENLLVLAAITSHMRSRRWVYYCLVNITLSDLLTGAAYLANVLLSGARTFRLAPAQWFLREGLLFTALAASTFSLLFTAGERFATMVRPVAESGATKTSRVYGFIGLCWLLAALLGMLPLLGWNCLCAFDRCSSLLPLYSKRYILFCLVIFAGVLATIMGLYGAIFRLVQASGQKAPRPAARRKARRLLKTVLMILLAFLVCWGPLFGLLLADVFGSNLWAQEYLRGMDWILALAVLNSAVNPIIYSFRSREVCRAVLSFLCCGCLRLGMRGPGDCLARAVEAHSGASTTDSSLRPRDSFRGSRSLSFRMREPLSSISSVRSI
S1P4 antag: human S1P4 receptor antagonism; O95977; S1P4-expressing cells, antagonist mode, reporter read-out; inhibition, % at 4.98 µM; 0.26% of 220,000 active; in the data active = inhibition above about 29%;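 also: 0% = wells stimulated with agonist and 100% = vehicle wells without agonist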
EP2 modulator: modulates human prostaglandin E2 receptor EP2 signaling. P43116. EP2-expressing cells, cAMP HTRF FRET, PGE2 co-stimulation. induction, % at 25 µM. 0.83% of 260,000 active. AID 940;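 active = compounds whose cAMP rise, as percent of the full-agonist control response, exceeds 60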;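 also: rat C6 glioma line stably carrying human EP2 under a CMV promoter; the protocol text gives 20 µM as final concentration; 100% = response of wells given 1 µM PGE2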
PGE2 EP2 inh: EP2 receptor (human) inhibition. P43116. C6 glioma cells expressing human EP2, cAMP TR-FRET; cells stimulated with saturating PGE2. inhibition, % at 25 µM. 0.52% of 260,000 active;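 active = percent inhibition above 40 after rounding to a whole number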;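 also: rat C6 glioma host cells with rolipram phosphodiesterase inhibitor present; the protocol text gives 20 µM as final concentration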
S1P3 antagonist: antagonists of human S1P3 receptor | inhibition, % at 4.98 µM | 0.27% of 170,000 active | CHO S1P3 NFAT-BLA reporter, FRET fluorescence, antagonist mode | Q99500;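 active = inhibition above the plate cutoff, the mean inhibition of test wells on that plate plus 3 SD, cut at about 28% in these data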;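 also: cells challenged with S1P at its EC80 of 0.8 µM; blue over green emission ratio from cleaved BLA substrate after 4 h stimulation; 0% = S1P-stimulated wells and 100% = unstimulated DMSO-only wells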
S1P4 ag conf: confirmation of human S1P4 receptor agonists; S1P4 agonist cell-based reporter assay; 7% of 740 active; AID 1523; shares compounds with S1P4 agonist; activation, % at 4.98 µM; in the data active = activation above about 12%;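 also: 0% = vehicle and 100% = full reference agonist response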
S1P1 agonist: counter-screen for S1P4 agonists: agonists of human S1P1; S1P1 agonist cell-based assay, activation; AID 1563; activation, % at 4.98 µM; 4% of 740 active; shares compounds with S1P4 agonist; in the data active = activation above about 21%;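 also: 0% = vehicle wells and 100% = reference agonist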
Active calls of the source: *; / = not tested or not shown.

SMILES | S1P4 agonist | S1P4 antag | EP2 modulator | PGE2 EP2 inh | S1P3 antagonist | S1P4 ag conf | S1P1 agonist
Nc1nonc1NC(=O)CSc1ncccc1C(=O)O | 45* | 1 | 19 | 12 | -28 | -2 | -1
COc1cc(-n2c(=O)c3ccccc3n(Cc3cccc(C)c3)c2=O)cc(OC)c1OC | 31* | 0 | 9 | 1 | -27 | 2 | -3
CCOc1ccc(-c2cc3nc(C4CCN(C(=O)OC(C)(C)C)CC4)c(C(=O)O)cn3n2)cc1 | 126* | 2 | 56 | 9 | -6 | -2 | -8
CC(C)c1ccc2c(c1)CCC1C(C)(CN)CCCC21C (centres undefined) | -1 | -17 | 0 | 11 | -2 | / | /
O=c1[nH]c(N2CCCC2)nc2c1CN(Cc1c(O)ccc3ccccc13)CC2 | / | / | -83 | 8 | / | / | /
CCC(C)(C)NC(=O)CSc1nc(Cc2ccccc2)nc2ccccc12 | / | / | -3 | 5 | / | / | /
C=CCN1C(=O)/C(=C/c2ccc(OCC(=O)O)cc2)S/C1=N/c1nccs1 | 2 | -17 | 35 | 9 | -2 | / | /
NC(=S)NNC(=O)c1cc(C(F)(F)F)cc(C(F)(F)F)c1 | 77* | -16 | 7 | 9 | -4 | -1 | 1
Cc1ccccc1OCC(=O)Nc1nc2ccccc2[nH]1 | 21* | 24 | -64 | 8 | 5 | -1 | 4
O=C(COC(=O)c1cccc(C(F)(F)F)c1)NCc1ccccc1 | 23* | -1 | 11 | 10 | -10 | -1 | 7
COC(=O)COc1ccc(S(=O)(=O)N2CCN(c3ccccc3F)CC2)cc1Cl | / | / | -81 | 19 | / | / | /
CC(C)CC(=O)NC(c1ccccc1Cl)c1c(O)ccc2ccccc12 (centres undefined) | 13* | -8 | 6 | 7 | 3 | -1 | 0
CC(=O)Nc1ccc(S(=O)(=O)N2CCC(=O)Nc3ccccc32)cc1 | 16* | -67 | 1 | 6 | 3 | -3 | -4
CCc1nnc(NC(=O)CSc2nnc(COc3ccc(OC)cc3)n2CC)s1 | / | / | 8 | 16 | / | / | /
COc1ccc(N2CC(C(=O)NCc3ccccc3)CC2=O)cc1 (centres undefined) | 32* | -12 | 3 | 2 | -1 | 0 | 0
CCOC(=O)c1c(-c2cccs2)csc1N | 0 | 10 | 55 | 10 | -4 | / | /
COc1ccc2[nH]c3c(NCc4ccccc4)ncnc3c2c1 | / | / | -129 | 31 | / | / | /
CN(C)c1ccc(/C=N/NC(=O)Cn2nnc3ccccc32)cc1 | 1 | 1 | -47 | 7 | -25 | / | /
CC(OC(=O)c1cc2sccc2n1C)C(=O)NCc1cccs1 (centres undefined) | 22* | -7 | -34 | / | -41 | -2 | 3
CN(C)c1ccc(C(=O)N2CCC(O)(c3ccccn3)CC2)cc1 | / | / | -23 | / | / | / | /
CCN(CC)CCNC(C)C(=O)N1CCc2ccccc21 (centres undefined) | / | / | -17 | 7 | / | / | /
Cc1ccc(-n2ncc3c(=O)n(CC(=O)OCc4ccccc4)cnc32)cc1 | 17* | -28 | 17 | 7 | -28 | -2 | -2
COC1=CC=C(C2C3=C(CC(C)(C)CC3=O)OC3=C2C(=O)CC(C)(C)C3)CC1 | / | / | -7 | 8 | / | / | /
COc1ccc(C(=O)Nc2cc(C(F)(F)F)ccc2N2CCCC2)cc1OC | / | / | -34 | 18 | / | / | /
CC(C)[C@H](Cn1nc(C2CC2)ccc1=O)NC(=O)C1CCC1 | / | / | 11 | 5 | / | / | /
SMILES | S1P4 agonist | S1P4 antag | EP2 modulator | PGE2 EP2 inh | S1P3 antagonist | S1P4 ag conf | S1P1 agonist
O=C(COC(=O)c1cn(-c2ccccc2)nc1-c1cccs1)NC1CC1 | 34* | -9 | 42 | 11 | 23 | -2 | -12
COc1ccc(C(=O)Nc2cccc(C(C)=O)c2)cc1S(=O)(=O)N1CCOCC1 | 24* | -2 | 3 | 7 | -16 | -1 | -12
CCOc1ccc2[nH]c(=O)c(-c3nc4ccc(Cl)cn4c3NCCOC)cc2c1 | / | / | -27 | 25 | / | / | /
CCOC(=O)c1cc(NC(=O)c2ccc(OC)cc2)c(=O)oc1-c1ccccc1 | 22* | 13 | -2 | 4 | / | -2 | 10
O=C(N/N=C/c1cccc(C(F)(F)F)c1)c1cc2c(s1)-c1ccccc1CC2 | 45* | -16 | 31 | 11 | / | -1 | 1
CCC1OC23CCCCC2C(C#N)(C(=N)O3)C1(C#N)C#N (centres undefined) | 2 | -6 | 12 | -7 | / | / | /
Nc1ccccc1SCC1CSc2nc3ccccc3c(=O)n21 (centres undefined) | 14* | -2 | 7 | 6 | -4 | -2 | -9
COc1ccc(OC(C)C(=O)Nc2ccccc2C(F)(F)F)cc1 (centres undefined) | 86* | -12 | 19 | 9 | 5 | -3 | 1
COc1ccccc1C1(O)CCN(CCNC(=O)c2c(F)cccc2F)CC1 | / | / | -8 | 5 | / | / | /
COc1ccc(N2CCN(C(CNC(=O)C(=O)NCC3CCCO3)c3ccco3)CC2)cc1 (centres undefined) | 13* | -7 | -1 | 9 | -5 | -2 | 0
CC1CCCN(c2nc3c(c(=O)[nH]c(=O)n3C)n2Cc2ccccc2)C1 (centres undefined) | / | / | 5 | 12 | / | / | /
CCc1nc(SCC#N)c(C#N)cc1C | 23* | -10 | 20 | 14 | -10 | 1 | 4
Cc1c(Nc2c3ccccc3nc3ccccc23)c(=O)n(-c2ccccc2)n1C | 11* | -3 | -19 | 13 | -11 | -1 | 2
COCC(C)NC(C(=O)Nc1ccc(C)c(Cl)c1)c1ccccc1 (centres undefined) | 2 | -3 | -16 | 8 | / | / | /
O=C(Cn1ccc2ccc(F)cc21)NCc1noc(-c2ccccc2)n1 | / | / | -34 | 7 | / | / | /
COc1ccccc1NC(=O)c1cc2n(n1)C(C(F)(F)F)CC(c1ccco1)N2 (centres undefined) | / | / | 40 | 14 | / | / | /
O=C(COC(=O)c1ccc(Br)cc1)NCc1ccccc1 | 15* | -15 | 20 | 11 | -13 | -1 | 7
Cc1nn(-c2ccccc2)c(Cl)c1/C=N/NS(=O)(=O)c1ccc(Br)cc1 | 51* | 2 | 23 | 10 | -13 | -2 | -6
CCOC(=O)c1c(-c2ccccc2)csc1/N=C/C1C(=O)CCCC1=O | 0 | 3 | 24 | 10 | 0 | / | /
Cc1cccc(/C=N/NC(=O)c2cc3c(s2)-c2ccccc2CC3)c1 | -1 | 1 | 36 | 12 | / | / | /
C=Cn1cc[n+](CC(=O)c2ccc(C)cc2)c1 | 18* | -3 | 24 | 5 | 3 | -2 | -4
O=C(CSc1ncc(-c2ccc(F)cc2)[nH]1)Nc1ccc2c(c1)OCO2 | / | / | -64 | 11 | / | / | /
Cc1cc2c(s1)c1cnn(CC(=O)N3CCCCC3C)c(=O)c1n2C (centres undefined) | / | / | -36 | / | / | / | /
CN(CCO)c1nc(N)c2c(N)nc3c(c2c1C#N)CC(=O)N3C1CCCC1 | 0 | -11 | 18 | 20 | / | / | /
Nc1nnc2c(n1)CCCC2 | 2 | -8 | 13 | 10 | 0 | / | /

Screens (PubChem)
